Values joined by “and” are separate entries in the source; they are usually repeats but may differ in a detail not shown here. Identical values can stand only once. The panel holds about 83,000 compounds, 20% with a hit somewhere; the sample as a whole holds those more often.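 Growth was measured after 48 h exposure to one concentration of compound in 96-well plates. Values under 10 count as active.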 Values without a mark were called inactive. Active and inactive are the calls of the source.
tested on: SK-OV-3 ovarian; assay: NCI-60 one-dose screen, 48 h (100 = growth as untreated, 0 = no growth, -100 = all killed); details: 10 µM
Description: Growth inhibition of the SK-OV-3 human tumor cell line is measured as a screen for anti-cancer activity. Cells are grown in 96 well plates and exposed to the test compound for 48 hours. Compounds are tested at a single concentration, which is 10^-5 M for most compounds. The reported endpoint is percent growth (GI% or GIPRCNT), where numbers from 0 - 100% represent growth inhibition, and numbers from -100% - 0 represent cell death. For example, a value of 40 represents 60% growth inhibition. A value of 0 means no net growth occurred over the course of the experiment. A value of -40 indicates 40% of cells at the beginning of the experiment died by the end of the experiment. A value of -100 means all cells are dead at the end of the experiment.
NCI-60 Human Tumor Cell Lines Screen was performed using the standard one-dose NCI protocol, which is described in more detail at https://dtp.cancer.gov/discovery_development/nci-60/default.htm.
Compounds with GIPRCNT values below 10 were considered active. Activity score was based on GIPRCNT using the following formula: […]
Score is 0 for GIPRCNT values of 100 or above, 50 for GIPRCNT values of 0, and 100 for GIPRCNT values of -100.

Structure (SMILES)	growth
O=C(O)CCCc1ccc(N(CCCl)CCCl)cc1	101% and 108%

same assay, conditions: 10 µM unless noted

Structure (SMILES)	growth
O=c1[nH]c(=O)n(Cl)c(=O)n1Cl	111% and 109%
C=C[Se]CC(=O)/C=C/c1ccccc1	53%
Oc1ccccc1C=NCCN=Cc1ccccc1O	102%
COc1ccc(N(CC(=O)NCCC[Te]c2ccccc2)C(=O)c2ccccc2)cc1	1.16% (active)
C=CCOC(=O)C(Br)CC (stereo not given)	105%
NC(=O)Oc1cc(OC(N)=O)cc(N(CCCl)CCCl)c1	76%
CN(C)C(=S)SSC(=S)N(C)C	122% and 113%
C=CC[PH+](c1ccccc1)c1ccccc1.C=CC[PH+](c1ccccc1)c1ccccc1.[Pt+2].[S-]c1nc2ccccc2[nH]1.[S-]c1nc2ccccc2[nH]1	8.34% (active)
CCCN1C(=O)NC(=O)C(CC)(N2C(=O)c3c(F)c(F)c(F)c(F)c3C2=O)C1=O (stereo not given)	-25.4% (active)
O=NN1CCCCC1	107%
Cc1cc(N(CCCl)CCCl)ccc1C=Nc1ccc(-c2csc(-c3ccccc3)n2)cc1	71.6%
O=C1CCCCC1CN1CCCCC1 (stereo not given)	97.9%
CC(=O)c1cccc(S(=O)(=O)F)c1	109%
CC(=O)C(N)Cc1ccccc1 (stereo not given)	83.1%
C[C@]12CCc3sc(Nc4ccc(F)cc4F)nc3C1=CC[C@@H]1[C@@H]2CC[C@]2(C)C(=O)CC[C@@H]12	84.1%
O=[N+]([O-])c1c(Cl)cc(Cl)c([N+](=O)[O-])c1Cl	111%
C[C@]12CCc3sc(Nc4ccc(F)cc4)nc3C1=CC[C@@H]1[C@@H]2CC[C@]2(C)C(=O)CC[C@@H]12	90%
CCOC(=O)c1ccccc1C(=O)OCC	113%
COc1cc2c(cc1OC)-c1c3c(cc4c1[C@@H](C2)N(C)CC4)OCO3	66.5%

Structure (SMILES)	growth
CCCCCCCCCCCCCCCC[n+]1ccccc1	-43% (active) and -22.4% (active)
CCCCCCCCCCCCCCCCCC1OCC(COC(=O)O[C@@H](C(=O)O[C@H]2C[C@@]3(O)[C@@H](OC(=O)c4ccccc4)[C@@H]4[C@]5(OC(C)=O)CO[C@@H]5C[C@H](O)[C@@]4(C)C(=O)[C@H](OC(C)=O)C(=C2C)C3(C)C)[C@@H](NC(=O)c2ccccc2)c2ccccc2)O1 (stereo not given in full)	49.5%
Cc1nc2ccccc2c(=O)n1-c1ccccc1F	97.4%
C/C(=C\c1ccn(-c2ccc(N)cc2F)n1)[C@@H]1C[C@@H]2O[C@]2(C)CCC[C@H](C)[C@H](O)[C@@H](C)C(=O)C(C)(C)[C@@H](O)CC(=O)O1	33.9%
CCC(=O)C(CC(C)N1CCCCCC1)(c1ccccc1)c1ccccc1 (stereo not given)	93.6%
NC1CN2CCC1CC2 (stereo not given)	97.4%
CC(C)c1cccc(C(C)C)c1O	113% and 96.9%
O=C(NCCCN1CC1)Nc1cccc2ccccc12	101% and 95.8%
CC1=CC(=Nc2ccc(N(CCCl)CCCl)cc2)C=C(C)C1=O	49.9%
COC1C(O)CC(OC2CC(Oc3cc4cc5c(c(O)c4c(O)c3C)C(=O)[C@@H](OC3CC(OC4CC(OC6CC(C)(O)C(OC(C)=O)C(C)O6)C(O)C(C)O4)C(O)C(C)O3)[C@H]([C@H](OC)C(=O)[C@@H](O)[C@@H](C)O)C5)OC(C)C2OC(C)=O)OC1C (stereo not given in full)	12.2%
CCC1CCC(=O)O1 (stereo not given)	95.2% and 119%
CN1CCc2cc3c(cc2C1O)OCO3 (stereo not given)	97.9% and 105%
Cc1cc(NC(=O)NCCCOc2ccc(N3C(N)=NC(N)=NC3(C)C)cc2Cl)ccc1S(=O)(=O)F	65.3%
Cc1cc[n+](CCc2ccccc2)cc1	116% and 115%
CNC(=O)CCl	102%
CCCCOC(N)=O	100%
CC1=C(C)C(=O)O[C@@H]([C@](C)(O)[C@]2(O)CC[C@@]3(O)[C@@H]4C[C@H]5O[C@]56CC=CC(=O)[C@]6(C)[C@H]4CC[C@]23C)C1	-19% (active)
CC[C@H](C)[C@H](NC(=O)[C@H]1CCCCN1C)C(=O)N(C)[C@H](C(=O)NC12CC(C(=O)N[C@@H](Cc3ccccc3)C[C@H](C)C(=O)OC)(C1)C2)C(C)C	104%
CCCCS(=O)(=O)Cl	110%

same assay, conditions: 75 µM

Structure (SMILES)	growth [%]
O=C(O)CCCc1ccc(N(CCCl)CCCl)cc1	59.8

Source: PubChem BioAssay (NCI)
